The source of these data is ChEMBL document CHEMBL3988442, “University of Dundee, Small-Polar-MMV Screening Library” (2021).

Set-up in all cases: scale not given: direction of the effect not stated beside the values
For experiment [1], the target named is Protein translocase subunit SecA (Escherichia coli (strain K12)) (UniProt P10408). Description: Assay to Identify E. coli SecA ATPase Inhibitors. The format is functional. As to conditions: 30 µM.
The target of experiment [2] is T1, Ubiquitin-activating enzyme e1, putative (Leishmania donovani (strain BPK282A1)) (UniProt E9BSI1).
T1 sequence (whole entry): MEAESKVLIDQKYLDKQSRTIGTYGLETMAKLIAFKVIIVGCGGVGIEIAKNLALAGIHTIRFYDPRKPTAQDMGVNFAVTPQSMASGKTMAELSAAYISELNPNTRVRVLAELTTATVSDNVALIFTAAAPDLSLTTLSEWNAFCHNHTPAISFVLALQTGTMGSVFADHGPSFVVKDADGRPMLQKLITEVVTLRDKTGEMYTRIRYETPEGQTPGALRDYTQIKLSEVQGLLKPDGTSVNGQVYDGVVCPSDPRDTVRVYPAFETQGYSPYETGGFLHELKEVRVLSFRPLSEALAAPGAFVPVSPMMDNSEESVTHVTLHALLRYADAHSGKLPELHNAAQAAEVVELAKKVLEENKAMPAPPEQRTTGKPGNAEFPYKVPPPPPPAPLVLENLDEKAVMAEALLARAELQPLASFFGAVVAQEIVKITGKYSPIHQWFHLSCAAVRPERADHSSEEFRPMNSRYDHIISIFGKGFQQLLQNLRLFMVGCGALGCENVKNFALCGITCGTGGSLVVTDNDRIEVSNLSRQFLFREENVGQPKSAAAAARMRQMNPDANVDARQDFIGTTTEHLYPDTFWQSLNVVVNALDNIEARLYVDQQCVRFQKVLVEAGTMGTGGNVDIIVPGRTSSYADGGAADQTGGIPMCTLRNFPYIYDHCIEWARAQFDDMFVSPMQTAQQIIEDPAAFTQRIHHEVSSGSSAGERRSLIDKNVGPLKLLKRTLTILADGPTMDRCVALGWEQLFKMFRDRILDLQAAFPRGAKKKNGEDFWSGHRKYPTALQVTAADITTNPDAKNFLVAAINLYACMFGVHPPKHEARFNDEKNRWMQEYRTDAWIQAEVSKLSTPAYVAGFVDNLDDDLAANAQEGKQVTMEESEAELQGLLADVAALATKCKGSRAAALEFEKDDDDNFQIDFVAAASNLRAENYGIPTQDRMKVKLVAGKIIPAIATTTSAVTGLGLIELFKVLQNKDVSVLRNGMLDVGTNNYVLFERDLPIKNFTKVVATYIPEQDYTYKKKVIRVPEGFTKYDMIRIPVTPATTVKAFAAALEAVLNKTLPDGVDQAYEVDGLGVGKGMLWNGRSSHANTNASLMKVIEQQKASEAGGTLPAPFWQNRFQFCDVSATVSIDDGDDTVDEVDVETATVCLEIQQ
Description: Leishmania donovani Ubiquitin Activating Enzyme (LdE1). The format is functional. The settings on record: 30 µM.

Experiment [3] addresses AMP-activated protein kinase, AMPK (Homo sapiens) (UniProt P54646+O43741+P54619+Q9UGJ0+Q9Y478+Q13131+Q9UGI9). Kind of experiment: AMP-dependent Kinase enzyme assay. An in vitro enzyme assay that detects ADP turnover that is directly proportional to AMPK activity. This uses naive AMPK that is activated during the assay with MK-8722. The format is functional. The settings on record: 30 µM.

The target in experiment [4] is Sialic acid-binding Ig-like lectin 9 (Homo sapiens) (UniProt Q9Y336). Kind of experiment: Hs-Siglec9 ALPHAscreen SOP 20170721. As to conditions: 10 µM.
The subject of a further experiment is Trypanosoma cruzi. Description: Trypanosoma cruzi phosphomannomutase and mannose-1-phosphate guanylyltransferase assay. The format is functional. The settings on record: 10 µM.
Experiment [5] deals with T2, Arginase-2, mitochondrial (Homo sapiens) (UniProt P78540).
T2 sequence (whole entry): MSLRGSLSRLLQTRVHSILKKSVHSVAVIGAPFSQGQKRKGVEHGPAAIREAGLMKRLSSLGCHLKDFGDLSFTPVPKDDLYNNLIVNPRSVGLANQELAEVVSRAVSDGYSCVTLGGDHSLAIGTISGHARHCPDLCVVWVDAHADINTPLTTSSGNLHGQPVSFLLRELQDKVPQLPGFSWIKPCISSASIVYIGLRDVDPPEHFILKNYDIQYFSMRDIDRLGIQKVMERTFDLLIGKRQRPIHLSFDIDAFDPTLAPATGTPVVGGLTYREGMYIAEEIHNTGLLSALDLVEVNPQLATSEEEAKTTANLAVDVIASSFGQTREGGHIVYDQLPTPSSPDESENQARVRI
Kind of experiment: in vitro enzyme assay to detect the production of urea directly proportional to the activity of Arginase II. Also: in the data most compounds retested in dose-response had high values. The format is functional. The settings on record: 33.3 µM.

For experiment [6], the target named is T3, Proteasome subunit beta (Trypanosoma cruzi) (UniProt O96673).
T3 sequence (whole entry): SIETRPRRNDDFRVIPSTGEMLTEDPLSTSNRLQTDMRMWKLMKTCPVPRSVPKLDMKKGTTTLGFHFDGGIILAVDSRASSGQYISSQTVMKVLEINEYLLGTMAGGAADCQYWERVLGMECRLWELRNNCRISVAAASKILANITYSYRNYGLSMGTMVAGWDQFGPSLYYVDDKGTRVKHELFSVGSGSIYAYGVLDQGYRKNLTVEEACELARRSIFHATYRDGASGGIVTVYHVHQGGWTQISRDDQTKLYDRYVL
Description: Trypanosoma cruzi proteasome chymotrypsin-like activity (TcProtChymo) assay. Also: in the data most compounds retested in dose-response had high values. The format is functional. As to conditions: 9.37 µM.

The species entered for a further experiment is Homo sapiens. Kind of experiment: To identify inhibition of the IFN signalling (Jak-Stat) pathway via expression of an eGFP reporter gene under the control of an IFN-stimulated response element (ISRE) containing MxA promoter. The format is functional. As to conditions: 30 µM.
The target in experiment [7] is T4, Tyrosyl-tRNA synthetase, putative (Trypanosoma cruzi (strain CL Brener)) (UniProt Q4DSP6).
T4 sequence (whole entry): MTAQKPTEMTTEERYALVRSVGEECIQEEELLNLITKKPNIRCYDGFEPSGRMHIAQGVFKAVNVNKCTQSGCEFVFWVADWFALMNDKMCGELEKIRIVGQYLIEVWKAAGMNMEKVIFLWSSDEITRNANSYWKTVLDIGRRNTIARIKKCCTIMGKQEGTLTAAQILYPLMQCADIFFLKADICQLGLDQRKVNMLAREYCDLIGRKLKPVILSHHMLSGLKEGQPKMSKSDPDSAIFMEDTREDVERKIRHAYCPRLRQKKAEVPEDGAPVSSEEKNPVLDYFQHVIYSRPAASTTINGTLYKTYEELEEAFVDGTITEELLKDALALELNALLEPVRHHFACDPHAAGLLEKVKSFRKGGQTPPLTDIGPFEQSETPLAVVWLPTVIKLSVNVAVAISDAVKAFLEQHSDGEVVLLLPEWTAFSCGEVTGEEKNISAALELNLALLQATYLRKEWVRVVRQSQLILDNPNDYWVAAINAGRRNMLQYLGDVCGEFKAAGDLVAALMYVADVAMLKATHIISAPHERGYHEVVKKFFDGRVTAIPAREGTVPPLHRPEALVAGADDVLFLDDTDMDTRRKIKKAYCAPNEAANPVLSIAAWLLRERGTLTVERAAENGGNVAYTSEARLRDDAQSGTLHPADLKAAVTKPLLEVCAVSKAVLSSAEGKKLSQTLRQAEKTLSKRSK
Kind of experiment: Trypanosoma cruzi tyrosyl tRNA synthetase (TcYRS) _High Tyrosine SOP. Also: in the data most compounds retested in dose-response had high values. As to conditions: 30 µM. The format is functional.

Experiment [8] deals with T4, Tyrosyl-tRNA synthetase, putative (Trypanosoma cruzi (strain CL Brener)). Description: Trypanosoma cruzi tyrosyl tRNA synthetase (TcYRS) SOP. The format is functional. The settings on record: 30 µM.
The target in experiment [9] is Chromo domain-containing protein 1 (Saccharomyces cerevisiae (strain ATCC 204508 / S288c) (Baker's yeast)) (UniProt P32657). Description: ScCHD-1 Enzyme Inhibition Assay. Also: in the data most compounds retested in dose-response had high values. The format is functional. As to conditions: 30 µM.

For some of these results: Measured potencies and affinities stand elsewhere.

Chromo domain-containing protein 1 (Saccharomyces cerevisiae (strain ATCC 204508 / S288c) (Baker's yeast)), sequence (P32657 whole entry, the tested form may be a part): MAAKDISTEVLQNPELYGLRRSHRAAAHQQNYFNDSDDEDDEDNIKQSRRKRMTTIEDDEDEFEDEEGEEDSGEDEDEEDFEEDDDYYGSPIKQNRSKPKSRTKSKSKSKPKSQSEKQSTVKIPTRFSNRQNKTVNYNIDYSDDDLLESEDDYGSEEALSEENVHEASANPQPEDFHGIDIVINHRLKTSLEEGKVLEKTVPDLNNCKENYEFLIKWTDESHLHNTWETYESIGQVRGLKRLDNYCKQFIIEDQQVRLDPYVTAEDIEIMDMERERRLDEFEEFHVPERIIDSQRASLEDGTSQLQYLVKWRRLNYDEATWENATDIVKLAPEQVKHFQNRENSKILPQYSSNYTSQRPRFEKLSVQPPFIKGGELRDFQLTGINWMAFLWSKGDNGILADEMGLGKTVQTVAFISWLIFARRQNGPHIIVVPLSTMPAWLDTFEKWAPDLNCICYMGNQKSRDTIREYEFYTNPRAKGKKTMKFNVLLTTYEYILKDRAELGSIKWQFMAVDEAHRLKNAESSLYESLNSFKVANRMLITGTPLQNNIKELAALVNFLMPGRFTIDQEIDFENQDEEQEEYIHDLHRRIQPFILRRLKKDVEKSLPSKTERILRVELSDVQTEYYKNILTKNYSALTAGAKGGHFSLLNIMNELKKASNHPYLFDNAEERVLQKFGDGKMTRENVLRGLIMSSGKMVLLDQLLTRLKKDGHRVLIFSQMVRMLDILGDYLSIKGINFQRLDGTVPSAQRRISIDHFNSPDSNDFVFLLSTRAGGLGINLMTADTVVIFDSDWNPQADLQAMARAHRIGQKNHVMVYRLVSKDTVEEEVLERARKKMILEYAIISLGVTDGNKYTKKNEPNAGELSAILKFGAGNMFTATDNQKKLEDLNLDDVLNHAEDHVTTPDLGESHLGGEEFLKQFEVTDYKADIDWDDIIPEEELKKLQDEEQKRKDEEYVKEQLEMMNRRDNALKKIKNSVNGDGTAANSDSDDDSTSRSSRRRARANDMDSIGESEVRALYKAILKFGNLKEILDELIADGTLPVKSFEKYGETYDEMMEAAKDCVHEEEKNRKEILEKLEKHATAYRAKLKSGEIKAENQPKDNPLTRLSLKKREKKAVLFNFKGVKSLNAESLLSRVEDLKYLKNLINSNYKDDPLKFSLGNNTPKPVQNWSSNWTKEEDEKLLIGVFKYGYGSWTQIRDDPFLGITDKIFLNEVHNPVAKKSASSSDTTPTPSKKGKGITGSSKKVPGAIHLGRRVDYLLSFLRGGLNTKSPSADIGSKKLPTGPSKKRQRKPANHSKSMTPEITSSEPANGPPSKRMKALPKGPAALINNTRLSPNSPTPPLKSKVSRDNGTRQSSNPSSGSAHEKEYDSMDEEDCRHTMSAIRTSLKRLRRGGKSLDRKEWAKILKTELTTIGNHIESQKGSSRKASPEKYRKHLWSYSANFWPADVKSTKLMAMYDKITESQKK
Sialic acid-binding Ig-like lectin 9 (Homo sapiens), sequence (Q9Y336 whole entry): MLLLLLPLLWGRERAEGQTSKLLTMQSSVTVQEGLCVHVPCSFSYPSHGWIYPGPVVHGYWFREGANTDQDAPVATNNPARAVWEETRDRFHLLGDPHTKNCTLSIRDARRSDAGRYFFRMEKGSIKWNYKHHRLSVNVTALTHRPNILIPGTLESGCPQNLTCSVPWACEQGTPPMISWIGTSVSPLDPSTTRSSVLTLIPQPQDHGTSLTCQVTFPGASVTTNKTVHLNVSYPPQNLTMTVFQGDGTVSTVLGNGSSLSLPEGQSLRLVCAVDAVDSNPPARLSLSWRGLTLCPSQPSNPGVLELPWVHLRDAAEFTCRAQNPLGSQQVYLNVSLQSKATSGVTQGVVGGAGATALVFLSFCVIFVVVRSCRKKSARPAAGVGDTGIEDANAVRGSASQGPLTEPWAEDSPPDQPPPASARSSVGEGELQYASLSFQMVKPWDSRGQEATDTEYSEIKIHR
Protein translocase subunit SecA (Escherichia coli (strain K12)), sequence (P10408 whole entry): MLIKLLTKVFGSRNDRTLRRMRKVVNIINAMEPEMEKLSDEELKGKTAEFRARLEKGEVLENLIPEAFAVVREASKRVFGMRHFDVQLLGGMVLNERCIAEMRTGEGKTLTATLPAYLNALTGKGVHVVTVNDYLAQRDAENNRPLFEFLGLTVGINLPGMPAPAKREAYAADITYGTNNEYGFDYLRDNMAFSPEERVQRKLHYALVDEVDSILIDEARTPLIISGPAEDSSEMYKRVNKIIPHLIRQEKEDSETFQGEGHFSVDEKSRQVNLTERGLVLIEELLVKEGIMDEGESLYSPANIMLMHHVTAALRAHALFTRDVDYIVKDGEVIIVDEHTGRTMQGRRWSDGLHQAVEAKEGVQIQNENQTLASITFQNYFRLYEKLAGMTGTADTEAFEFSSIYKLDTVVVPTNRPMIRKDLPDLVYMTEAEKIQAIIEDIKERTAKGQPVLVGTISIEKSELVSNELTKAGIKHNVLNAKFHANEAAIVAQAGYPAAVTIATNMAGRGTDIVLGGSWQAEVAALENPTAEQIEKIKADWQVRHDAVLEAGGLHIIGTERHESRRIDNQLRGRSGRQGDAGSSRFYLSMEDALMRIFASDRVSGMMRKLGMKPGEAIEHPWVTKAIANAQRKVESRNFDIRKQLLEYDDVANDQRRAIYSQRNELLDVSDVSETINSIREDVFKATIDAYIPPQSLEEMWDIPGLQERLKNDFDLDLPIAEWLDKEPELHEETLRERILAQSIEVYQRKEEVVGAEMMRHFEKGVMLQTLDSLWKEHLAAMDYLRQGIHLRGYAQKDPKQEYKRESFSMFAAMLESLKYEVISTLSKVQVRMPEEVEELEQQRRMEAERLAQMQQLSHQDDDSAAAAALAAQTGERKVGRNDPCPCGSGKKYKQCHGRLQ

`CN(C)S(=O)(=O)N1CCC2(CCCN(Cc3ccc(F)cc3)C2=O)C1` (stereo unspecified): the Percent Effect was -4.94% in experiment [1]; 8.22% in [2]; -3.06% in [3]; 5.14% in experiment [4]; 5.16% in the experiment on Trypanosoma cruzi; 2.4% in experiment [5]. Besides, the Percent Effect in experiment [6] is 5.22%; in the experiment listed under Homo sapiens it was 4%; in experiment [7], 5.21%; in experiment [8], -1.24%; in [9] it was -6.71%.

Take `CCCC(C)CN1CCC(n2cc(C3CCCC3)nn2)CC1` (stereo unspecified): the Percent Effect is -5.89% in [1]; 13.3% in experiment [2]; -5.31% in experiment [3]; 18.9% in experiment [4]; 9.45% in the experiment with Trypanosoma cruzi; 10.4% in [5]. The Percent Effect was 9.07% in experiment [6]; 7.54% in the experiment listed under Homo sapiens; 6.01% in experiment [7]; 11.1% in experiment [8]; -4.05% in [9].

On to `Cc1nc(N2CCCC2)nc2c1CCN(C(=O)C1CCCC1)CC2`, for which the Percent Effect in [1] was -2.37%; in experiment [2] it was 4%; in [3], 0.866%; in experiment [4], 2.33%; in the experiment with Trypanosoma cruzi, -3.54%; in experiment [5], -4.4%. Besides, the Percent Effect in experiment [6] is 15.2%; in the experiment filed under Homo sapiens it was -11.3%; in [7], 9.52%; in experiment [8], 10.3%; in experiment [9], -6.44%.

In the case of `CC(=O)N1CCC2(CC1)CC[C@@]1(C(=O)N(C)C)CN(S(C)(=O)=O)C[C@@H]21`, the Percent Effect in [1] is 0.456%; in experiment [2], 18.9%; in experiment [3] it was -1.01%; in [4] it was 10.2%; with Trypanosoma cruzi, 2.83%; in experiment [5], 12.7%. Also, the Percent Effect was 4.38% in [6]; 28.4% in the experiment listed under Homo sapiens; 3.23% in experiment [7]; 18.5% in experiment [8]; -8.55% in [9].

For the compound `Cc1ccc(C(=O)NS(=O)(=O)c2cc(Cl)ccc2Cl)c(=O)[nH]1`, the Percent Effect in experiment [1] was -2.59%; in experiment [2], 5.41%; in [3] it was -4.48%; in experiment [4] it was 13.3%; in the experiment with Trypanosoma cruzi it was 4.18%; in [5] it was -2.4%. Further, the Percent Effect is 4.67% in experiment [6]; 32% in the experiment filed under Homo sapiens; 5.94% in experiment [7]; 23.2% in experiment [8]; -3.61% in experiment [9].

Take `Cc1cnc(C(=O)N2CCCC(n3ccnc3C)C2)cn1` (stereo unspecified): the Percent Effect in experiment [1] was -4.96%; in [2], 5.26%; in experiment [3], -7.85%; in [4] it was 7.54%; in the experiment on Trypanosoma cruzi it was 8.5%; in experiment [5] it was 0.36%. The Percent Effect was 3.13% in experiment [6]; 3.76% in the experiment listed under Homo sapiens; 5.42% in [7]; 18.5% in experiment [8]; -4.86% in experiment [9].

Consider `CN(Cc1nnc(C2CC2)n1C)C1CCN(Cc2ccc(F)cc2)C1` (stereo unspecified), for which the Percent Effect was -0.349% in experiment [1]; 18.9% in experiment [2]; -8.58% in [3]; 2.26% in experiment [4]; 0.283% with Trypanosoma cruzi; -8.02% in experiment [5]. Also, the Percent Effect was 13% in experiment [6]; 5.85% in the experiment filed under Homo sapiens; -1.48% in experiment [7]; 18.5% in experiment [8]; -10.5% in experiment [9].

Take `CCn1c(N)nc2cc(C(=O)NCCc3sccc3C)cnc21`: the Percent Effect is -4.71% in [1]; -2.74% in experiment [2]; 1.2% in [3]; 24.5% in experiment [4]; 5.29% in the experiment with Trypanosoma cruzi; -2.73% in [5]. For the same compound, the Percent Effect in [6] was 28.6%; in the experiment listed under Homo sapiens, 8.68%; in experiment [7] it was 3.23%; in experiment [8], 20%; in experiment [9] it was -6.44%.

For `CCC(NC(=O)C1CCN(S(C)(=O)=O)CC1)c1ccc(OC)c(C)c1` (stereo unspecified), the Percent Effect was -0.552% in [1]; 2.6% in experiment [2]; 0.574% in experiment [3]; 27.4% in experiment [4]; 4.03% in the experiment on Trypanosoma cruzi; -4.14% in experiment [5]. Moreover, the Percent Effect was 15.3% in experiment [6]; -3.86% in the experiment filed under Homo sapiens; 2.15% in experiment [7]; 1.24% in experiment [8]; 120% in experiment [9].

For `O=C(c1ncccn1)N1C[C@H]2CCC[C@@]2(COCc2ccncc2)C1`, the Percent Effect is -1.29% in experiment [1]; 23.4% in experiment [2]; -4.05% in experiment [3]; -10.3% in experiment [4]; 4.63% in the experiment on Trypanosoma cruzi; 4.52% in experiment [5]. In addition, the Percent Effect in experiment [6] was 13.9%; in the experiment filed under Homo sapiens, 11.8%; in experiment [7], 3.17%; in experiment [8], 14.1%; in experiment [9], -11.1%.

As to `CN(C(=O)c1cc(Cl)c[nH]1)C1CCN(c2ccccn2)CC1`, the Percent Effect in [1] is -4.94%; in experiment [2], -2.6%; in experiment [3], -2.5%; in experiment [4], -14.5%; in the experiment on Trypanosoma cruzi it was 6.17%; in experiment [5], -4%. Moreover, the Percent Effect is 9.46% in experiment [6]; -0.502% in the experiment filed under Homo sapiens; 13.3% in experiment [7]; 23.5% in [8]; -20.8% in experiment [9].
